Compound activity (PubChem BioAssay)
USP30 block: blocks human USP30 ubiquitin-rhodamine cleavage; Q70CQ3; inhibition, % at 25 µM; AID 1645860; 47,000 tested, 5.3% active; purified USP30, Ub-rhodamine cleavage fluorescence
USP8 inh: inhibitors of human USP8 deubiquitinase; 47,000 tested, 4.2% active; inhibition, % at 20 µM; purified USP8, Ub-rhodamine cleavage fluorescence, 30 min; P40818
USP17 inh: human USP17-like deubiquitinase inhibition. A8MUK1. purified USP17, Ub-rhodamine cleavage fluorescence, 3 h. inhibition, % at 50 µM. 47,000 tested, 6.5% active
Target sequence (A8MUK1 whole entry, looked up): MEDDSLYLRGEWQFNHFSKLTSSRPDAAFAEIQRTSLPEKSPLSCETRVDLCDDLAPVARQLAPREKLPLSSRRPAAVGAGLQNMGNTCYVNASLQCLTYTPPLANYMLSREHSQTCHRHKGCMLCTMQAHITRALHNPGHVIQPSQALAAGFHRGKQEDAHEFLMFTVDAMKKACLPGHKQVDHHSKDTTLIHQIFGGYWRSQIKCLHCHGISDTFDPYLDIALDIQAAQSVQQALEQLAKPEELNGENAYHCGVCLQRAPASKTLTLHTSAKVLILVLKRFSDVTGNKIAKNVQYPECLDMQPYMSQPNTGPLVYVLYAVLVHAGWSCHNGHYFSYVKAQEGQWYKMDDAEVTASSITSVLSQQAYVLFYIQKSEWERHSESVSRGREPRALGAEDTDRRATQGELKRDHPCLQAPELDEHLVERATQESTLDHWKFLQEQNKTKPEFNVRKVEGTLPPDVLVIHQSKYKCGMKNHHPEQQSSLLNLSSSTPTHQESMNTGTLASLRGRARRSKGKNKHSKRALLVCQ
* = called active by the depositor; i = inactive; x = no result shown. Shown are actives, neighbours in structure and some others; about 12% of the full set was active somewhere. No stated cut-off is given here; in the data, active means inhibition above about 30%; inactive means the rest.

SMILES	USP30 block	USP8 inh	USP17 inh
CCOCC(=O)N1CCOC[C@]2(CN(Cc3ccco3)C[C@H]2C)C1	x	-3.3	-11.4
CCN(C(=O)CSCc1nc(-c2cccc(F)c2)no1)c1ccccc1	15.0	-22.6	15.6
Cc1cccc(NC(=O)Cn2c(-c3nc(C)no3)cccc2=O)c1	6.8	7.2	-0.8
Cc1ccc(-c2noc(-c3ccccc3NC(=O)C3CC3)n2)cc1	0.5	3.6	4.2
O=C(c1ccc(F)cc1Cl)N1CCN(c2nc(-c3ccccc3)no2)CC1	-2.3	2.0	-1.7
N[C@@H](Cc1c[nH]c2ccccc12)C(=O)N1CCC(C(=O)N[C@@H](Cc2c[nH]c3ccccc23)C(=O)O)CC1	-68.5	-15.4	-21.9
CCc1nc(-c2cccc(NC(=O)c3ccc(C#N)cc3F)c2)no1	23.8	12.2	43.0*
N#Cc1ccc(Cc2ncc(C(F)(F)F)cc2Cl)s1	-0.1	0.3	2.7
COc1ccc(-c2c3c([nH]c(=O)c2C#N)-c2ccccc2CC3)cc1	-101.4	-2.6	-59.0
O=C(NCCc1ccccn1)c1ccc2ccccc2c1	15.3	4.9	3.7
O=C(COc1ccccc1)Nc1nnc(-c2ccc(Br)cc2)s1	-1.6	0.1	-0.1
N#Cc1cccc(NC(=O)Nc2cccn(Cc3ccccc3F)c2=O)c1	27.2	93.7*	85.5*
COc1ccc2c(c1)c1ncn(Cc3ccc4c(c3)OCO4)c(=O)c1n2C	48.4*	25.9	35.5*
COc1ccccc1NC(=O)N1CCCC1c1nc(-c2cccc(Cl)c2)no1 (configuration not stated)	40.0*	10.9	12.4
CCc1cc(=O)n(CC(=O)Nc2cccc(F)c2)c(N2CCOCC2)n1	16.5	10.9	9.2
C[C@H](NC(=O)C1CCN(C(=O)[C@H](Cc2ccccc2)NC(=O)OC(C)(C)C)CC1)C(=O)NCc1ccc(F)cc1	-0.3	-7.1	-5.4
CSc1ncc(C(=O)NC(C)c2ccccc2)c(-c2ccccc2)n1 (configuration not stated)	23.1	20.7	60.3*
Cc1ccc(NC(=O)N2CCC(c3nc4ncccc4[nH]3)CC2)cc1	x	3.2	-12.3
CCOC(=O)c1csc(NC(=O)c2ccccc2Br)n1	5.5	-4.2	-0.1
COc1ccc(NC(=O)C2CCCN(S(=O)(=O)N3CCCCCC3)C2)cc1 (configuration not stated)	6.2	18.2	51.4*
COc1cccc(-n2nnc(C(=O)Nc3ccc(C)c(C)c3)c2C)c1	6.2	13.1	16.4
CC(C)n1c(=O)[nH]c2c(C(=O)N3CCc4ccccc4C3)snc2c1=O	-1.4	8.2	-8.0
COc1ccc(-n2c(=O)c3c4c(sc3n(CC(=O)c3ccccc3)c2=O)CN(C(C)=O)CC4)c(OC)c1	-0.6	12.6	20.8
CCOc1ccc(NCc2nc3ccccc3n2Cc2ccccc2)cc1	3.1	41.7*	15.7
O=C(CCC(=O)N1CCN(C(=O)c2cnn3ccccc23)CC1)c1ccccc1	-26.5	-6.7	0.7
SMILES	USP30 block	USP8 inh	USP17 inh
COc1ccc(C)cc1NC(=O)c1cc2c(s1)CN(C1CC1)C2	-23.1	-4.4	17.3
O=C(C1CCN(S(=O)(=O)c2cc(F)ccc2F)CC1)N1CCc2sccc2C1	-1.1	73.8*	33.3*
O=C(O)c1ccc(Cn2cnc3ccccc3c2=O)o1	-16.4	9.8	-11.6
COc1ccc(NC(=O)C2CCCN(c3cnc4nccnc4c3)C2)cc1F (configuration not stated)	i	-170.0	-93.7
CCc1ccc(NC(=O)Cn2c(N3CCOCC3)nc3cc(C)n(C)c3c2=O)cc1	33.4*	13.9	39.6*
CC1(C)CC(=O)[C@]2(C)CC[C@]3(C)C(=CC[C@@H]4[C@@]5(C)CC[C@H](O)[C@](C)(CO)[C@@H]5CC[C@]43C)[C@@H]2C1	-5.3	-18.9	-6.6
CC(Oc1ccc(F)cc1)C(=O)Nc1ccc2nsnc2c1 (configuration not stated)	-2.1	83.5*	34.1*
O=C(c1cnn2ccccc12)N1CCN(S(=O)(=O)/C=C/c2ccccc2)CC1	32.9*	5.2	11.4
Cc1nccc(C2CN(C(=O)c3cccc4c3OCCO4)CCO2)n1 (configuration not stated)	-11.8	-55.1	-14.9
O=C(c1cc(NCc2ccc(F)cc2)nc2ccccc12)N1CCOCC1	-12.0	0.7	-2.0
COc1ccccc1N1CCN(CC(O)c2c[nH]c3ccc(F)cc23)CC1 (configuration not stated)	-99.2	-33.7	-31.7
Cc1cc(Cl)ccc1NC(=O)COC(=O)c1n[nH]c2ccccc12	-92.0	31.0*	5.8
Cc1ccc(OCc2nc3ccccc3n2Cc2ccc(F)cc2)cc1	2.7	3.7	34.0*
O=C(NCCc1ccccc1)c1cc(=O)nc2sc(N3CCCCCC3)nn12	28.9	-8.6	17.9
Cn1c(CCC(=O)NCc2cc(F)cc(F)c2)nc2ccccc2c1=O	-15.0	14.8	0.0
Cc1ccc(CCNC(=O)c2nn(C34CC5CC(CC(C5)C3)C4)cc2[N+](=O)[O-])cc1	47.0*	-19.5	9.0
